“And” between values parts separate entries of the source, which are not always exact repeats. Equal values may be shown once. Inconclusive results are not listed. A call without a number means that no potency is given here. A number with no mark means an inactive call. The source made the active and inactive calls. Calls come from the whole dose curve; as a rule, active = well fitted curve in the direction sought with a large enough effect; inconclusive = small, poorly fitted or top-dose-only effect, or another doubt; inactive = no such curve, though single readings can be large; an effect the other way counts as inactive or inconclusive.
How the values were obtained:
[1] = target: Cellular tumor antigen p53 (Homo sapiens) (UniProt P04637); assay: Primary qHTS for small molecule compounds that upregulate eGFP-tagged delta133p53alpha (in N-terminal) cells. (AID 2060322); conditions: NCI-H358 eGFP-delta133p53alpha fluorescence, 24 h; activation: hits give high values; note: nearly all actives have a fitted effect of over 75% in size; note: potency is the fitted concentration of half-maximal effect
Cellular tumor antigen p53 (Homo sapiens), sequence (P04637 whole entry, looked up): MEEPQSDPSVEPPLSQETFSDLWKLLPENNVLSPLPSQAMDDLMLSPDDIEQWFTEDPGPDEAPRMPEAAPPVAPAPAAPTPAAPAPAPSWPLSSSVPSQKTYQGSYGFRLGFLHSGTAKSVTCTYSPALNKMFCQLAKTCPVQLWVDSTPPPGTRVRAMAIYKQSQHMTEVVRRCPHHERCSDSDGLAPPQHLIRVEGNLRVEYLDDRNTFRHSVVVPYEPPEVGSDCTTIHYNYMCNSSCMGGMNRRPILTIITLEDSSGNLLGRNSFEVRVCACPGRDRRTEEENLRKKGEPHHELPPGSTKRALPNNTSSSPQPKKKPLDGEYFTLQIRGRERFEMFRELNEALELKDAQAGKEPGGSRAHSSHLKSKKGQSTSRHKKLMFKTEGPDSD
Procedure, shortened: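 NCI-H358 cells pre-induced 24 h with 10 ng/ml doxycycline to express N-terminal eGFP-delta133p53alpha, then dosed 24 h at 37C without doxycycline; fixed, Hoechst-stained, GFP intensity by laser scanning cytometry, normalized to DMSO (0%) and 57.5 uM 5-azacytidine (100%).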

[2] = BET inhibitor-based combinations targeting novel dependencies in MECOM-rearranged (r) AML: SET-2 cell line (AID 2202231); conditions: SET-2 AML cells viability, CellTiter-Glo luminescence, 48 h; viability: hits give low values, concentration not given here; note: nearly all actives have a fitted effect of over 35% in size; note: potency is the fitted concentration of half-maximal effect
Procedure, shortened: (§1)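 500 cells/well; 11-pt dose curve; 48 h, standard incubator; CellTiter-Glo luminescence after 15 min RT; DMSO/empty-well normalization; AUC plus Z-AUC (mean-centered within each line).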

[3] = BET inhibitor-based combinations targeting novel dependencies in MECOM-rearranged (r) AML: OCI-AML3 cell line (AID 2202232); conditions: CellTiter-Glo luminescence, 48 h; Potency: OCI-AML3 viability; series mostly up to 46 µM; note: nearly all actives have a fitted effect of over 35% in size; note: potency is the fitted concentration of half-maximal effect
Procedure, shortened: as §1

[4] = BET inhibitor-based combinations targeting novel dependencies in MECOM-rearranged (r) AML: MV-4-11 cell line (AID 2202233); conditions: MV-4-11 AML viability, CellTiter-Glo luminescence, 48 h; series mostly up to 46 µM; note: nearly all actives have a fitted effect of over 45% in size; note: potency is the fitted concentration of half-maximal effect
Procedure, shortened: (§2)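 Cells were plated at 500 per well and exposed to each drug across an 11-point dose range for 48 hr at standard incubator conditions. Viability was read by CellTiter-Glo luminescence, and activity was expressed as AUC and per-cell-line Z-transformed AUC.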

[5] = BET inhibitor-based combinations targeting novel dependencies in MECOM-rearranged (r) AML: HNT-34 cell line (AID 2202234); conditions: HNT-34 AML viability, CellTiter-Glo luminescence, 48 h; series mostly up to 46 µM; note: nearly all actives have a fitted effect of over 35% in size; note: potency is the fitted concentration of half-maximal effect
Procedure, shortened: as §2

[6] = BET inhibitor-based combinations targeting novel dependencies in MECOM-rearranged (r) AML: UCSD-AML1 cell line (AID 2202235); conditions: UCSD-AML1 AML cells viability, CellTiter-Glo, 48 h; series mostly up to 46 µM; note: nearly all actives have a fitted effect of over 40% in size
Procedure, shortened: as §2

[7] = BET inhibitor-based combinations targeting novel dependencies in MECOM-rearranged (r) AML: AML-194 cell line (AID 2202237; note: nearly all actives have a fitted effect of over 40% in size; note: potency is the fitted concentration of half-maximal effect); conditions: AML-194 (MECOM-r AML) viability, CellTiter-Glo, 48 h; series mostly up to 46 µM
Procedure, shortened: as §1

[8] = BET inhibitor-based combinations targeting novel dependencies in MECOM-rearranged (r) AML: AML-191 cell line (AID 2202236; note: nearly all actives have a fitted effect of over 35% in size); conditions: AML-191 viability, CellTiter-Glo luminescence, 48 h; series mostly up to 46 µM
Procedure, shortened: as §1

| SMILES | activation [1] | viability [2] [%] | Potency [3] | Potency [4] | Potency [5] | Potency [6] | Potency [7] | Potency [8] | Potency [1] | Potency [2] |
| --- | --- | --- | --- | --- | --- | --- | --- | --- | --- | --- |
| O=C(O)c1cc(=O)[nH]c(=O)[nH]1 | 15.1% and 14.7% | 111 | inactive | inactive | inactive | inactive | inactive |  |  |  |
| CC(C)(F)C[C@H](N[C@@H](c1ccc(-c2ccc(S(C)(=O)=O)cc2)cc1)C(F)(F)F)C(=O)NC1(C#N)CC1 | -2.96% | 104 | inactive | 4.68 µM (active) |  | inactive |  | inactive |  |  |
| COc1cc(C)c(Sc2cnc(NC(=O)c3ccc(CNC(C)C(C)(C)C)cc3)s2)cc1C(=O)N1CCN(C(C)=O)CC1 (stereo unspecified) |  |  | 14.8 µM (active) | 4.17 µM (active) | 16.6 µM (active) |  | 11.8 µM (active) |  | 43.2 µM (active) | 23.5 µM (active) |
| N[C@@H](CC(=O)N1CCn2c(nnc2C(F)(F)F)C1)Cc1cc(F)c(F)cc1F | -12.2% | 112 | inactive | inactive | inactive |  | inactive | inactive |  |  |

Source: PubChem BioAssay (NCATS)
